Experimental findings from PubChem BioAssay (NCI) are described below.

Compounds without any hit were thinned out: in the full panel of roughly 83,000, 20% have a hit.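 Cell lines were cultured in 96-well plates, exposed to a single compound concentration, and assessed for percent growth 48 hours later.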 The source made the active and inactive calls.

This test relates to SR leukemia. The experiment in a line: NCI-60 one-dose screen, 48 h (100 = growth as untreated, 0 = no growth, -100 = all killed). The note with it: 10 µM unless noted. As to the method:
Growth inhibition of the SR human tumor cell line is measured as a screen for anti-cancer activity. Cells are grown in 96 well plates and exposed to the test compound for 48 hours. Compounds are tested at a single concentration, which is 10^-5 M for most compounds. The reported endpoint is percent growth (GI% or GIPRCNT), where numbers from 0 - 100% represent growth inhibition, and numbers from -100% - 0 represent cell death. For example, a value of 40 represents 60% growth inhibition. A value of 0 means no net growth occurred over the course of the experiment. A value of -40 indicates 40% of cells at the beginning of the experiment died by the end of the experiment. A value of -100 means all cells are dead at the end of the experiment.
NCI-60 Human Tumor Cell Lines Screen was performed using the standard one-dose NCI protocol, which is described in more detail at https://dtp.cancer.gov/discovery_development/nci-60/default.htm.
Compounds with GIPRCNT values below 10 were considered active. Activity score was based on GIPRCNT using the following formula: […]
Score is 0 for GIPRCNT values of 100 or above, 50 for GIPRCNT values of 0, and 100 for GIPRCNT values of -100.
In the case of `Cc1ccc(-c2nc([P+](c3ccccc3)(c3ccccc3)c3ccccc3)c(S(=O)(=O)c3ccc(C)cc3)o2)cc1`, the growth was -10.9% (active).

`COC1=CC(c2ccc[nH]2)=N/C1=C\c1[nH]c(C)c(C)c1CCC(=O)OCc1ccccc1`: the growth was -47.1% (active). Regarding `C=C(CBr)[C@@H]1CC[C@]2(C(=O)O)CC[C@]3(C)[C@H](CC[C@@H]4[C@@]5(C)CCC(=O)C(C)(C)[C@@H]5CC[C@]43C)[C@@H]12`, the growth was 60% (inactive). With `O=c1scc(-c2ccc(C(F)(F)F)cc2)s1`, the growth was 89.9% (inactive). On to `COc1ccc(C(=O)Nc2cccc(-c3cc(=O)c4c(OC)c(OC)c(OC)cc4o3)c2)cc1`, for which the growth was 28.6% (inactive). As to `Cc1cc(C)c2c(c1)N(C)c1ncnc(-n3cnc4cc(C)ccc43)c1CC2C` (stereo not given), the growth was 4.51% (active).

For the compound `O=C1Nc2ccc(C(=O)O)cc2/C1=N/c1nnc(Sc2ccccc2)s1`, the growth is 87.8% (inactive). As to `O=C(O)c1ccc(-n2cc(/C=N/Nc3ccccc3)c(-c3ccc(F)cc3F)n2)cc1`, the growth was 72% (inactive). `O=c1c2cnn(-c3ccccc3)c2n2c(CN3CCOCC3)nnc2n1-c1ccccc1`: the growth is 104% (inactive). The same measure for `Cc1ccc(C(=O)c2ccc(CC(=O)N/N=C/c3ccccc3O)n2C)cc1`: 56.2% (inactive); for `N#CSCC1CC(O)(c2ccccc2)CC(c2ccc(F)cc2)O1` (stereo not given): -29.6% (active); for `COc1cc(-c2nccc3[nH]c(-c4ccc5cc[nH]c5c4)nc23)cc(OC)c1OC`: -4.95% (active).

With `CC(=O)O[C@@H]1C[C@]2(C(C)C)O[C@@]1(C)[C@@H]1CCC(C)=C1[C@@H]2OC(=O)/C=C/c1ccccc1`, the growth is 73.6% (inactive). The figure for `COc1cc2oc(-c3cccc(NC(=O)c4ccccc4)c3)cc(=O)c2c(OC)c1OC` is 31.6% (inactive); for `C=CCn1c(SCC(=O)Nc2ccc(C(=O)/C=C/c3ccc(Cl)cc3)cc2)nnc1-c1ccc(Br)cc1` it is 70.7% (inactive); for `CCC(C(=O)[C@@H](C)[C@@H](O)[C@H](C)[C@@H]1O[C@@H]([C@@H](CC)C(=O)ONC(=O)c2ccccc2)CC[C@@H]1C)[C@H]1O[C@]2(C=CC(=O)[C@]3(CC[C@@](C)([C@H]4CC[C@](O)(CC)[C@H](C)O4)O3)O2)[C@H](C)C[C@@H]1C` (stereo not given in full) it is -22.5% (active). Take `O=C1/C(=C/c2cccc(F)c2)CN(C(=O)C(Cl)Cl)C/C1=C\c1cccc(F)c1`: the growth was -15.8% (active). The figure for `Cc1ccc(C2=Nc3c(N)ncnc3NC(c3cccc(Nc4ccnc5cc(C(F)(F)F)ccc45)c3)C2)cc1` (stereo not given) is -19.3% (active); for `CC(C)=CCC[C@](C)(O)[C@H]1CC[C@]2(C)[C@@H]1CC[C@@H]1[C@@]3(C)C/C(=C/c4ccco4)C(=O)C(C)(C)[C@@H]3CC[C@]12C` it is 113% (inactive); for `COc1ccccc1NC(=O)N=Nc1c(O)[nH]c2ccccc12` it is 83.9% (inactive). For the compound `c1ccc(Cn2cc3c(c2)-c2oncc2CC3)cc1`, the growth was 39.3% (inactive).

Consider `Cc1cccc(CNc2c3ccccc3nc3ccccc23)c1`, for which the growth is -2.88% (active). The same measure for `N#CC1=C(N)Oc2c(sc3c(Br)cccc23)C1c1ccc(Cl)cc1` (stereo not given): 4.58% (active); for `O=C(/C=C/c1cccs1)Nc1ncc(Cc2ccccc2F)s1`: 26.1% (inactive); for `COC(=O)c1c(C)c2n(c1C)C(=O)C(c1ccccc1)=C2`: 102% (inactive). The figure for `O=c1c2cccc3c(N4CCCC4)ccc(c32)c2nc3ccccc3n12` is 20.2% (inactive); for `COc1cc(-c2cncn2-c2ccc(-c3nc4ccc(F)cc4s3)cc2)ccc1F` it is 73% (inactive); for `COc1cc(/C=C/C(=O)c2ccc(F)cc2)ccc1OCCCCOc1ccc(/C=C/C(=O)c2c(C)nc3ccccc3c2C)cc1OC` it is 79.2% (inactive). Turning to `CC(C)c1ccc(Cc2cnc(NC(=O)c3cc(Br)cs3)s2)cc1`, the growth was 16.8% (inactive). For the compound `CCOC(=O)NC(C)C`, the growth was 112% (inactive).

Consider `Cn1cc(-c2nonc2-c2cn(C)c3ccccc23)c2ccccc21`, for which the growth was 16% (inactive). Turning to `O=C(Nc1ccc(Oc2cccc(F)c2)c(Cl)c1)c1cccnc1`, the growth was 23.8% (inactive). Take `Cc1cc(=O)n(C(=O)Nc2ccccc2Cl)c2cc(O)ccc12`: the growth was 112% (inactive). Consider `C=C(C)[C@@H]1CC[C@]2(C(=O)N3CCOCC3)CC[C@]3(C)[C@H](CC[C@@H]4[C@@]5(C)C/C(=C/c6ccncc6)C(=O)C(C)(C)[C@@H]5CC[C@]43C)[C@@H]12`, for which the growth is 34.7% (inactive). Take `COc1ccc2c(c1)CC[C@H](O)/C2=C/c1cc(OC)c(OC)c(OC)c1`: the growth was -5.45% (active). Take `O=C(CSc1oc(-c2ccccc2)nc1S(=O)(=O)c1ccccc1)Nc1ccc(F)cc1`: the growth was 83.8% (inactive).

Turning to `COc1ccc(CN2c3ccccc3Sc3ccccc32)cc1F`, the growth is 16.9% (inactive). In the case of `C=CCc1c(O)c(C(=O)/C=C/c2ccccc2)c(OC)c2ccoc12`, the growth is 20.6% (inactive). For the compound `COc1ccc(NC2=C(I)C(=O)c3ncccc3C2=O)cc1`, the growth was 6.66% (active). Consider `C=C1C(=O)O[C@H]2[C@H]1CC/C(COC(=O)/C=C\C(=O)NCc1ccc(Cn3c(=O)sn(CCI)c3=O)cc1)=C\CC[C@@]1(C)O[C@@H]21`, for which the growth is 2.49% (active).
